What was measured:
Experiment in all cases: PBM binding z-score (relative to random genomic background probes); higher = stronger binding; sequences stand for … in GC…GCGATTGACAGCGTAGAATGAAGG
[1] = test system: RARb homodimer (NR concentration 270 nM)
Method in brief: (§1)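 Custom Agilent 4×180K protein-binding microarrays carried double-stranded probes, each with a 34-nt variable region. These regions held direct-repeat seeds, single-nucleotide variants, half-site ablations and random human genomic background sequences. Ligand-free nuclear receptor dimers were incubated on the arrays for 1 h, antibodies against each partner (one per run) detected binding, and scanned fluorescence was regression-normalized. Binding z-scores take the random background probes as reference.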

[2] = test system: RARg:RXRa (NR concentration 270 nM, RXRa partner concentration 90 nM)
Method in brief: as §1

[3] = test system: RARg homodimer (NR concentration 270 nM)
Method in brief: as §1

[4] = test system: RXRa DBDmut IVT, anti-RXR (DBD mutation: RXRa K156A/R161A, NR concentration 90 nM)
Method in brief: as §1

[5] = test system: RXRa homodimer (NR concentration 180 nM)
Method in brief: as §1

[6] = test system: THRa:RXRa (NR concentration 90 nM, RXRa partner concentration 90 nM)
Method in brief: as §1

[7] = test system: THRa homodimer (NR concentration 90 nM)
Method in brief: as §1

[8] = test system: VDR homodimer (NR concentration 270 nM)
Method in brief: as §1

Sequence	PBM binding z-score [1]	PBM binding z-score [2]	PBM binding z-score [3]	PBM binding z-score [4]	PBM binding z-score [5]	PBM binding z-score [6]	PBM binding z-score [7]	PBM binding z-score [8]
ACTAGCAGGCCAAGGGGCACTCAAGATTAGTCCG	0.873	0.423	0.766	-0.00995	0.366	0.0441	-0.582	0.169
TCTAGCAGGCCAGAGGGTCACTTAAGAGGTACGG	2.71	2.39	2.2	0.154	2.36	1.53	-0.266	0.361
CTGCCAAGGTGAACAAGGTCGTTGATTACTATTC	2	1.66	1.29	1.04	1.58	3.07	1.67	1.56
ATCTCTAAGTAACCAAGTTCAGTGAATGCCGAAC	1.43	0.516	0.56	1.2	0.443	0.648	0.45	2.61
ATCTCTATGTAAGACTCAGTTCAGTGAAGAACGC	0.277	-0.035	0.0537	0.294	-0.183	0.172	0.339	1.16
ATCTCTAGGTAAGACTCAGTTCTGTGAAGAACGC	0.00747	-0.271	0.0813	0.193	-0.166	0.394	0.633	0.278
TTACCAAGGTGCGCTGAGGTCGTTGATCCAACTC	1.13	0.294	-0.0595	1.12	0.936	3.59	1.87	3.64
ATACCAAGGAGATCGTGAGGTCGTTGATACTAAC	0.696	0.264	0.458	0.394	0.833	2.37	1.63	3.26
CCTATTAGTTGACCATAAGGGCAACTGAAGCTCG	2.04	1.5	1.31	0.724	0.69	1.99	1.28	0.824
GCTGCTAGGTCAACTGTTGGTCAGCTAAAGCTCG	3.66	5.23	5.32	1.66	3.12	2.84	0.983	-0.34
TCTCGGAGGACACGAAGGTCATAGCTTTCCAGAG	3.93	4.04	4.13	1.41	3.28	3.55	1.66	3.09
CAAACTAGATCAAGAGGTCAAAGTCCGCTTCCCG	4.71	4.84	3.96	1.69	5.73	3.93	1.67	3.23
TTAATGAGGTTATAAGATCAGGGAACGTTGCAAA	0.668	1.59	1.01	1.63	2.13	2.04	0.52	0.74
GCTAGTAGTTGAAAGGGCAACCGAATGATTCTCG	1.73	1.22	0.96	0.488	1.47	0.474	-0.735	-0.34
ATCTCGAGGTAAGACTCAGTTCAGTGAAGAACGC	0.343	0.254	0.121	0.0712	-0.00615	1.24	0.382	1.13
CATACTAGGTCACCGGAAGGTCAAAGTCCGCATG	5.62	8.44	7.45	2.21	6.33	4.43	3.31	3.9
GCGACTGGGGCAAAGCAGGTTAACATAAGGTTGG	1.27	0.386	0.747	-0.0641	0.513	3.19	0.0848	-0.0745
CAAACTAGATCACGAAAGGTCAAAGTCGAATGAC	4.84	5.87	5.31	1.47	6.64	3.96	1.07	2.71
TCTTGTAGATCAACAGAAGGTTAAGAAAGATCGA	0.688	0.942	0.329	0.67	1.02	0.733	-0.701	-0.188
CGCACTAGGTCAAGGACAGTGAATCTCCGCACGC	3.34	3.82	4.48	1.72	2.63	3.03	2.15	0.387
ATCGAAAGGACGACGAGGTGAGTATACACCGTTT	0.685	1.09	1.42	-0.192	0.371	1.42	0.601	0.0497
CCTACTGGGTCAAGGTCATTGATCAGTCAAAGCA	4.88	5.77	5.74	2.59	5.72	4.24	3.31	4.04
TCTATTAGTTGAAGGGCAACCGCCGAGTCCGTTT	1.41	0.448	0.651	1.57	0.559	0.213	0.417	1.86
CCTACGGGGCCATTCAGAGGTCATTGATCATATG	4.27	6.22	3.77	2.13	4.07	3.72	1.77	4.91
TCTATTAGTTGATTAGGGCAACCGGAACAGCGGA	0.786	0.516	0.529	1.16	0.673	0.816	0.261	0.547
TCTTGTAGATCATTAGAGGTTAAGAAAGTGCGCT	1.19	0.881	0.586	0.77	1.42	2.67	-0.124	0.446
ATCTCTAGGTAAAAGCTCAGTGAATCCCGAGGAT	-0.335	-0.0468	0.135	-0.625	-0.149	0.0962	-0.296	-0.497
CCTTACTGGTCACTCCAGGTTATAGCATCGGAGT	1.42	0.885	1.32	0.271	0.519	3.26	1.03	0.805

Reference: the supplement of paper PMC6555819
